% Hoechst-high responders, % tubulin-high responders and toxicity data for 41 molecules are collected here from PubChem BioAssay AID2205 (University of Pittsburgh Molecular Library Screening Center, 2009).

SMILES strings stand for the structures. Hit rate of the full screen: of about 200,000 compounds, about 1,600 (0.8%) were called active.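 Rule for the calls: active = plate Z-score above 3 for both tubulin-high and condensed-nucleus cell shares, with cell loss under 80%, at 10 µM; inactive = the rest, inconclusive results apart.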 For the sample, actives were picked, then their nearest neighbours and some compounds at random.

The experiment in a line: tubulin staining increase by stabilizing compounds – imaging, high-content imaging, primary screen (AID 2205).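 For % tubulin-high responders: anti alpha tubulin signal scored within the nucleus-defined area of each cell.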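 For toxicity: 0% = mean cell density of plate MIN control wells and 100% = no cells.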 As to conditions: HeLa tubulin immunostaining HCS, 24 h, at 10 µM; % Hoechst-high responders: measured here: nuclear condensation Hoechst responders, stronger effect = higher value, share of cells brighter than vehicle mean+2SD; % tubulin-high responders: stronger effect = higher value, share of cells brighter than vehicle mean+2SD; toxicity: measured here: cytotoxicity by cell density.
Turning to `Cc1c(CN2CCC(CO)(CCOc3ccccc3)CC2)[nH]c2ccc(Cl)cc12`, the % Hoechst-high responders was found to be 7.79%, the % tubulin-high responders was 27.6% (active) and the toxicity came out at 29.9%.
Turning to `Nc1ncc(-c2cc3ccccc3oc2=O)s1`, the % Hoechst-high responders was 2.39%, the % tubulin-high responders is 5.77% (inactive) and the toxicity was 5%.
Take `Nc1nonc1-n1nnc(C(=O)N/N=C/c2cc(Br)ccc2O)c1CSC1=NCCS1`: the % Hoechst-high responders turned out to be 0.673%, the % tubulin-high responders is 9.12% (inactive) and the toxicity was determined as 24.4%.
The matching figures for `CCOC(=O)N/N=C/c1cn(Cc2ccccc2Cl)c2ccccc12`: 1.41%, 1.99% (inactive) and 3.67%.
Turning to `COc1ccc(C2=NOC(C(=O)NCc3ccco3)C2)cc1OC` (stereo not drawn), the % Hoechst-high responders was determined as 22.4%, the % tubulin-high responders was 39.6% (active) and the toxicity is 66.2%.
Consider `CSc1ncccc1C(=O)N1CCCC(CCC(=O)NCc2ccccc2F)C1` (stereo not drawn), for which the % Hoechst-high responders came out at 1.74%, the % tubulin-high responders was 2.45% (inactive) and the toxicity is 3.21%.
On to `CCO[C@H]1OC(C(=O)Nc2ccccc2)=C[C@@H](C2CC2)[C@@H]1CCCO`, for which the % Hoechst-high responders amounted to 1.42%, the % tubulin-high responders is 1.2% (inactive) and the toxicity is 3.73%.
In the case of `COc1ccccc1Nc1nc(N)nc(CN(C)C2CCCCC2)n1`, the % Hoechst-high responders is 1.52%, the % tubulin-high responders was 3.4% (inactive) and the toxicity worked out at 5.42%.
Consider `COc1ccccc1NC1=NC2(CCCC2)N=C(N)N1`, for which the % Hoechst-high responders worked out at 1.77%, the % tubulin-high responders is 2.5% (inactive) and the toxicity was found to be 14.7%.
The matching figures for `CC(C)OCCCNC(=O)c1cc(Sc2ccc(F)cc2)nc2ccccc12`: 1.81%, 1.25% (inactive) and 6.52%.
With `CCOc1cccc(C(=O)Nc2nnc(-c3cccs3)s2)c1`, the % Hoechst-high responders came out at 2.31%, the % tubulin-high responders was 1.76% (inactive) and the toxicity stood at 5.03%.
As for `COc1ccc2c(c1)C(c1cccs1)=NNC(c1cccnc1)=N2`, the % Hoechst-high responders came out at 1.1%, the % tubulin-high responders was 2.37% (inactive) and the toxicity came out at 7.76%.
On to `Cc1cccc(CSc2nnc(NC(=O)CSc3nnc(C)s3)s2)c1`, for which the % Hoechst-high responders was 1.18%, the % tubulin-high responders is 2.97% (inactive) and the toxicity came to 12.2%.
Regarding `CC(C)C(=O)NC(=S)Nc1ccccc1F`, the % Hoechst-high responders stood at 1.63%, the % tubulin-high responders is 3.48% (inactive) and the toxicity came to 5.15%.
In the same order, the values of `COc1ccc(-c2csc(Nc3ccc(O)cc3)n2)cc1` are 4.55%, 6.13% (inactive) and 2.94%.
The matching figures for `CCOc1cccc(-n2nnnc2-c2ccc(OC)cc2)c1`: 43.4%, 37.6% (active) and 41.8%.
With `CCCCn1c(N)c(N(CC)C(=O)/C=C/c2ccco2)c(=O)[nH]c1=O`, the % Hoechst-high responders is 2.6%, the % tubulin-high responders was 6.6% (inactive) and the toxicity is 4.9%.
In the same order, the values of `Cc1ccc(Nc2nnc(SCc3ccccc3)s2)cc1` are 1.53%, 1.84% (inactive) and 10%.
Turning to `Cc1cc(C)cc(C(=O)NCC(=O)OCC(=O)N2CCCCC2)c1`, the % Hoechst-high responders is 1.86%, the % tubulin-high responders was 1.01% (inactive) and the toxicity is 6.66%.
In the same order, the values of `Cc1ccc(S(=O)(=O)N(C)C)cc1NC(=O)c1ccccc1Br` are 2.26%, 1.77% (inactive) and 6.59%.
The matching figures for `O=C(/C(=C/c1cccc(Cl)c1)c1nc2ccccc2[nH]1)c1ccccc1`: 42.6%, 47.1% (active) and 68.7%.
The matching figures for `CCOC(=O)c1c(C)[nH]c(C(=O)COc2ccc3c(c2)OCO3)c1C`: 3.29%, 2.42% (inactive) and 11.4%.
Take `CCN(CC)c1ccc(S(=O)(=O)N2CCOCC2)cc1NC(=O)CSc1cccc[n+]1[O-]`: the % Hoechst-high responders turned out to be 1.88%, the % tubulin-high responders is 2.6% (inactive) and the toxicity came to 2.07%.
In the same order, the values of `COc1ccc(-c2n[nH]c(C)c2-c2ccc(OC)c(OC)c2)c(O)c1` are 19%, 42.8% (active) and 76%.
In the same order, the values of `CCOc1cccc(/C=N/N2C(=O)CSC2=S)c1O` are 1.52%, 5.1% (inactive) and 14.4%.
The matching figures for `O=C(COC(=O)Cn1cnc2ccccc2c1=O)NCc1ccccc1Cl`: 1.88%, 6.58% (inactive) and 5.1%.
In the case of `COc1ccc(C(=O)NN(C)c2nc(-c3ccccc3)cc(C)c2S(C)(=O)=O)cc1`, the % Hoechst-high responders worked out at 3.04%, the % tubulin-high responders is 2.71% (inactive) and the toxicity was 4.33%.
In the same order, the values of `COc1ccc(C2NC(=S)NC3=C2CCc2ccccc23)cc1OC` (stereo not drawn) are 3.43%, 3.22% (inactive) and 5.09%.
In the same order, the values of `O=C(Cn1nnc(-c2ccccc2)n1)N/N=C/c1ccc(-c2ccc(Cl)cc2)o1` are 2.75%, 3.12% (inactive) and 5.19%.
As for `COc1ccc(-n2c(C)nn(CC3CC3)c2=O)cc1`, the % Hoechst-high responders turned out to be 1.41%, the % tubulin-high responders was 0.918% (inactive) and the toxicity stood at 4.19%.
In the same order, the values of `Cc1ccc(S(=O)(=O)CCC(=O)OCc2ccccc2)cc1` are 1.72%, 4.05% (inactive) and 4.99%.
In the same order, the values of `COc1ccc(/C=C/CN2CCN(Cc3ccc(C)cc3)C(CCO)C2)cc1` (stereo not drawn) are 2.01%, 6.04% (inactive) and 4.33%.
Regarding `CCCCOc1ccc(NC(=O)[C@@H]2CCCN2C(=O)C2CCN(S(=O)(=O)c3ccc(C)cc3)CC2)cc1`, the % Hoechst-high responders is 12%, the % tubulin-high responders was 23.9% (active) and the toxicity was determined as 63.4%.
With `O=C(NNC(=S)NC(=O)c1cn(-c2ccccc2)nc1-c1ccccc1)c1ccncc1`, the % Hoechst-high responders was determined as 2.91%, the % tubulin-high responders is 5.93% (inactive) and the toxicity was found to be 6.44%.
Turning to `Cc1ccc2nc(-c3cccc(Br)c3)cc(C(=O)Nn3cnnc3)c2c1`, the % Hoechst-high responders came to 3.03%, the % tubulin-high responders was 6.01% (inactive) and the toxicity worked out at 5.1%.
On to `Cc1c(/C=N/N2C(=O)C3C4C=CC(C4)C3C2=O)c2ccccc2n1C` (stereo not drawn), for which the % Hoechst-high responders was found to be 1.92%, the % tubulin-high responders was 5.53% (inactive) and the toxicity amounted to 6.18%.
Turning to `CCCC(=O)Nc1nc2ccc(NC(=O)c3cccnc3)cc2s1`, the % Hoechst-high responders was determined as 19.5%, the % tubulin-high responders is 35.9% (active) and the toxicity was 55.8%.
`O=C(Nc1ccn(Cc2ccccc2)n1)c1n[nH]c([N+](=O)[O-])c1Cl`: the % Hoechst-high responders turned out to be 13.3%, the % tubulin-high responders is 9.59% (active) and the toxicity stood at 24.4%.
In the case of `C/[N+]([O-])=C\c1ccc([N+](=O)[O-])o1`, the % Hoechst-high responders was 1.53%, the % tubulin-high responders was 1.72% (inactive) and the toxicity is 3.24%.
In the same order, the values of `OCC1(CCOc2ccccc2)CCN(Cc2cn[nH]c2-c2ccccc2)CC1` are 2.29%, 2.29% (inactive) and 7.78%.
Consider `Cc1ccccc1C(=O)Nc1ccc(N2CCCCCC2)cc1`, for which the % Hoechst-high responders came to 34.7%, the % tubulin-high responders is 13.1% (active) and the toxicity was determined as 28.4%.
